# Read-outs that look alike come from different tables or passages of the source.
# Columns and labels:
# Set-up in all cases: species or system human, MV4-11 + K-562 + COLO205 + SK-N-BE2 + OVCAR-8
# CSNK1E = settings: read-out: apparent Kd, n = 1
# ERN1 = settings: read-out: apparent Kd, compound concentrations: 100 nM and 1000 nM (sheet 'Samples'), n = 1
# BRAF = settings: read-out: apparent Kd, n = 1
# MAP3K11 = settings: read-out: apparent Kd, n = 1
# IKBKE = settings: read-out: apparent Kd, compound concentrations: 100 nM and 1000 nM (sheet 'Samples'), n = 1
# MAP4K1 = settings: read-out: apparent Kd, n = 1
# MELK = settings: read-out: apparent Kd, n = 1
# TEC = settings: read-out: apparent Kd, n = 1
# ERN2 = settings: read-out: apparent Kd; compound concentrations:100 nM and 1000 nM (sheet 'Samples'); n = 1
# PYGL = settings: read-out: apparent Kd, n = 1
# ATM = settings: read-out: apparent Kd; compound concentrations:100 nM and 1000 nM (sheet 'Samples'); n = 1
# PRKAA1 = settings: read-out: apparent Kd; compound concentrations:100 nM and 1000 nM (sheet 'Samples'); n = 1
# PRKAA2 = settings: read-out: apparent Kd, n = 1
# NNT = settings: read-out: apparent Kd, n = 1
# STK4 = settings: read-out: apparent Kd, n = 1
# PRKAG2 = settings: read-out: apparent Kd, n = 1
# PRKX;PRKY = settings: read-out: apparent Kd; compound concentrations: 100 nM and 1000 nM (sheet 'Samples'), CATDS: 3.2948163641369002E-2; n = 1
# ICK = settings: read-out: apparent Kd, n = 1
# PIK3C3 = settings: read-out: apparent Kd; compound concentrations:100 nM and 1000 nM (sheet 'Samples'); n = 1
# [1] = compound concentrations:100 nM and 1000 nM (sheet 'Samples')
smiles,measurement,setting,value
Fc1ccc(-c2c(-c3ccncc3)[nH]c3nccnc23)cc1 [RO1155697-000],potency estimated from few doses,CSNK1E; [1],52.8 nM
CC(=O)N1CCN(c2ccc(Nc3nccc(-c4sc(C(C)C)nc4-c4cccc(NS(=O)(=O)c5cccc(Cl)c5)c4)n3)cn2)CC1 [GSK1660437A],potency estimated from few doses,ERN1; CATDS: 3.4539361157079097E-2,2420 nM
CC(C)c1nc(-c2cccc(NS(=O)(=O)c3c(F)cccc3F)c2)c(-c2ccnc(Nc3ccc(N4CCOCC4)nc3)n2)s1.Cl [GSK1723980B],potency estimated from few doses,"BRAF; compound concentrations: 100 nM and 1000 nM (sheet 'Samples'), CATDS: 2.6842704761094599E-2",243 nM
same,potency estimated from few doses,ERN1; CATDS: 1.53606700454439E-2,1320 nM
same,potency estimated from few doses,"MAP3K11; compound concentrations: 100 nM and 1000 nM (sheet 'Samples'), CATDS: 1.8312802074437001E-2",662 nM
CNC(=O)c1ccccc1Nc1nc(Nc2cccc(CS(C)(=O)=O)c2)ncc1C.O=CO [GSK1520489A],potency estimated from few doses,IKBKE; CATDS: 1.0336564492146301E-2,1110 nM
same,potency estimated from few doses,"MAP4K1; compound concentrations: 100 nM and 1000 nM (sheet 'Samples'), CATDS: 1.32778170160273E-2",423 nM
same,potency estimated from few doses,"MELK; compound concentrations: 100 nM and 1000 nM (sheet 'Samples'), CATDS: 9.6320632964756892E-3",1610 nM
same,potency estimated from few doses,"TEC; compound concentrations: 100 nM and 1000 nM (sheet 'Samples'), CATDS: 7.2078436601234794E-2",13.5 nM
CC(C)c1nc(-c2ccc(F)c(NS(=O)(=O)c3c(F)cccc3F)c2)c(-c2ccnc(Nc3ccc(N4CCOCC4)nc3)n2)s1 [GSK1804250A],potency estimated from few doses,BRAF; [1],939 nM
same,potency estimated from few doses,ERN2,1120 nM
Nc1nc(N)c2nc(-c3ccccc3)[nH]c2n1 [SKF-12778],potency estimated from few doses,PYGL; [1],1640 nM
same,potency estimated from few doses,TEC; [1],1160 nM
CC(=O)N1CCN(c2ccc(Nc3nccc(-c4sc(C(C)C)nc4-c4cccc(NS(=O)(=O)c5ccccc5)c4)n3)cn2)CC1 [GSK1645872A],potency estimated from few doses,"BRAF; compound concentrations: 100 nM and 1000 nM (sheet 'Samples'), CATDS: 3.03150696001999E-2",721 nM
CNc1nccc(-c2c(-c3ccc(F)cc3)ncn2C2CCN(C)CC2)n1 [SB-222903],potency estimated from few doses,ATM,80.7 nM
same,potency estimated from few doses,CSNK1E; [1],41.6 nM
Cl.Cn1c(=O)c(Cc2ccc(F)cc2F)cc2cnc(NC3CCOCC3)nc21 [RO3308757-001],potency estimated from few doses,ATM,247 nM
same,potency estimated from few doses,PRKAA1,706 nM
same,potency estimated from few doses,PRKAA2; [1],1190 nM
COc1cc(/C=N/Nc2ncnc3[nH]ncc23)ccc1O [GW578748X],potency estimated from few doses,MELK; [1],2390 nM
Cn1cc(-c2ccc3c(c2)CCN3C(=O)Cc2cc(F)cc(C(F)(F)F)c2)c2c(N)ncnc21 [GSK2635225A],potency estimated from few doses,IKBKE; CATDS: 0.14106315772238301,1220 nM
O=S(=O)(c1ccc(-c2ccnc3[nH]ccc23)cc1)N1CCCC1 [GSK846226A],potency estimated from few doses,NNT; [1],2150 nM
Cn1cc(-c2cnc(N)c3c(-c4ccc5c(c4)CCN5C(=O)Cc4ccccc4)csc23)cn1 [GSK2593074A],potency estimated from few doses,MAP4K1; [1],1630 nM
same,potency estimated from few doses,STK4; [1],1130 nM
COc1cc2ncn(-c3cc(O[C@H](C)c4ccccc4Cl)c(C(N)=O)s3)c2cc1OC [GSK237701A],potency estimated from few doses,PRKAG2; [1],1520 nM
Clc1ccc(-c2nn3ncccc3c2-c2ccnc(Nc3ccccc3)n2)cc1 [GW829055X],potency estimated from few doses,"NNT; compound concentrations: 100 nM and 1000 nM (sheet 'Samples'), CATDS: 0.15486403103885801",130 nM
same,potency estimated from few doses,"PRKAG2; compound concentrations: 100 nM and 1000 nM (sheet 'Samples'), CATDS: 5.2406473036639797E-2",681 nM
same,potency estimated from few doses,"PYGL; compound concentrations: 100 nM and 1000 nM (sheet 'Samples'), CATDS: 3.3581254695289102E-2",1800 nM
Fc1cccc(COc2ccc(Nc3ncncc3C#Cc3ccccc3)cc2Cl)c1 [GW651576X],potency estimated from few doses,"NNT; compound concentrations: 100 nM and 1000 nM (sheet 'Samples'), CATDS: 5.0215020986353498E-2",1770 nM
same,potency estimated from few doses,"PRKAG2; compound concentrations: 100 nM and 1000 nM (sheet 'Samples'), CATDS: 5.1701945188740897E-2",1670 nM
Cc1ccc(NC(=O)c2ccc(Cl)cc2)cc1-c1ccc(C(=O)Nc2ccncc2)cc1 [GSK1398467A],potency estimated from few doses,"NNT; compound concentrations: 100 nM and 1000 nM (sheet 'Samples'), CATDS: 0.228122835279086",956 nM
Cn1cc(C2=C(c3cn(CCCCCO)c4ccccc34)C(=O)NC2=O)c2ccccc21 [RO0318053-000],potency estimated from few doses,"PRKAA2; compound concentrations: 100 nM and 1000 nM (sheet 'Samples'), CATDS: 8.4372577909481605E-2",1450 nM
COc1ccc(C2=C(c3cn(C)c4ccccc34)C(=O)NC2=O)cc1OC [RO3206363-000],potency estimated from few doses,PRKX;PRKY,1620 nM
same,potency estimated from few doses,"PYGL; compound concentrations: 100 nM and 1000 nM (sheet 'Samples'), CATDS: 3.1878798319940699E-2",1850 nM
same,potency estimated from few doses,"STK4; compound concentrations: 100 nM and 1000 nM (sheet 'Samples'), CATDS: 7.8788816860825395E-2",166 nM
Cn1cc(C2=C(c3ccccc3[N+](=O)[O-])C(=O)NC2=O)c2ccccc21 [RO0317753-000],potency estimated from few doses,"ICK; compound concentrations: 100 nM and 1000 nM (sheet 'Samples'), CATDS: 0.27950775870472",32.3 nM
Fc1ccc(-c2ncn(C3CCNCC3)c2-c2ccnc(Oc3ccc4c(c3)OCO4)n2)cc1 [SB-250715],potency estimated from few doses,CSNK1E; [1],811 nM
same,potency estimated from few doses,PYGL; [1],1990 nM
NC(=O)c1cccnc1COc1cc(-c2ccc(N3CCOCC3)nc2)cc2ncccc12 [BI01125081],potency estimated from few doses,MAP3K11; [1],1890 nM
same,potency estimated from few doses,PIK3C3,1260 nM
COc1ccc(COc2ccc(Cc3cnc(N)nc3N)cc2OC)cc1 [GW632580X],potency estimated from few doses,NNT; [1],1910 nM
COc1cc(F)c(F)c(F)c1C(=O)c1cnc(NC2CCN(S(C)(=O)=O)CC2)nc1N [RO4600703-000],potency estimated from few doses,ICK; [1],246 nM
Nc1c(C(=O)c2ccccc2)cnn1-c1ccc(F)cc1 [RO1151246-000],potency estimated from few doses,MAP3K11; [1],1920 nM
same,potency estimated from few doses,PRKAA2; [1],1780 nM
Nc1nccc(-c2c(-c3ccc(F)cc3)ncn2C2CCC(O)CC2)n1 (stereo not drawn) [SB-223133],potency estimated from few doses,"CSNK1E; compound concentrations: 100 nM and 1000 nM (sheet 'Samples'), CATDS: 0.26273499221924201",3.2 nM

# From article PMC11062922 (Nature Chemical Biology, 2023)
